From PubChem BioAssay
FXIa inh mix = FXIa protease inhibitors in compound pools, primary screen, biochemical, 10-compound mixtures; AID 680, 2007; inhibition, % at 5 µM; 62,000 tested, 0.19% active; purified FXIa, fluorogenic substrate, pooled mixtures; Coagulation factor XI (Homo sapiens), P03951;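 further: each value is inhibition by a whole ten-compound pool holding the compound; 0% = enzyme with no mixture and 100% = wells lacking enzyme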
Ec RNAP inh = E. coli RNAP inhibitors, biochemical; DNA-directed RNA polymerase subunit beta (Escherichia coli (strain K12)), P0A8V2; E. coli RNA polymerase, fluorescence transcription assay; AID 559, 2006; inhibition, %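 (tested at 10 µM)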; 62,000 tested, 0.2% active; in the data active means inhibition above about 20%;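 further: 0% = enzyme without compound and 100% = no enzyme blank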
FXIIa mix inh = human factor XIIa inhibitors, primary screen, biochemical, pooled compound mixtures, fluorogenic substrate. 62,000 tested, 0.2% active. AID 684, 2007. purified FXIIa. inhibition, % at 5 µM;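 further: 0% = enzyme without compound and 100% = no enzyme blank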
Smad3 FoxH1 inh = Smad3/FoxH1 peptide binding inhibitors, primary screen, biochemical, TR-FRET. 88,000 tested, 0.29% active. TR-FRET Smad3/Dy647-FoxH1 peptide binding, europium anti-His. Mothers against decapentaplegic homolog 3 (Homo sapiens), P84022. inhibition, % at 25 µM. AID 630, 2007;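 active means compounds that reduce the energy-transfer binding signal between the protein and its labelled peptide by more than half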;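 further: 0% = Smad3 plus labelled peptide maximal FRET and 100% = peptide-only background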
An asterisk follows results filed as active; . = no result shown; [ ] = dose if it differs, or a comment. In the library only some 0.59% were active in any assay of this set; here they are far more common. Unless noted, no stated cut-off is given here; in the data, active means inhibition above about 20% (passing the limit was not always enough); inactive means the rest.

SMILES | FXIa inh mix | Ec RNAP inh | FXIIa mix inh | Smad3 FoxH1 inh
COc1cccc2c1C(=O)c1c(O)c3c(c(O)c1C2=O)C[C@@](O)(C(=O)CO)C[C@@H]3O[C@H]1C[C@H](N)[C@H](O)[C@H](C)O1 | 3 | 32* | 6 | .
CN1CCN(CN2C(=O)[C@H]3[C@H]4C=C[C@@H]([C@@H]3C2=O)[C@H]2[C@@H]3C(=O)N(CN5CCN(C)CC5)C(=O)[C@@H]3[C@@H]42)CC1 | . | . | . | 57*
N[C@@H]1[C@H](C(=O)O)[C@@H]2C=C[C@H]1C2 | . | . | . | 2
COC(=O)C1=C(C)Nc2ccc(C)cc2S1 | 9 | 8 | 10 | -4
Clc1ccc(CSCCc2ccncc2)cc1Cl | . | . | . | 6
COc1cccc(-c2nnn(CC(=O)NC3CCCC3)n2)c1OC | 22* | 9 | 6 | 1
S=c1nc[nH]c2c1ncn2Cc1ccco1 | . | . | . | 65*
O=C1CCCC2=C1C1(O)C(=O)c3ccccc3C1(O)O2 (stereo not given) | 0 | -2 | 4 | 66*
CC(=O)O[C@H]1CC[C@@]2(C)C(=CC[C@@H]3[C@H]4CC[C@@H](c5cc(C(F)(F)F)n(C(C)=O)n5)[C@]4(C)CC[C@H]32)C1 | . | . | . | -6
CC1CCCCN1CCNC(=O)C1CCN(S(=O)(=O)N2CCCCC2)CC1 (stereo not given) | -3 | 8 | 21* | -11
CS(=O)(=O)Nc1ccc(S(=O)(=O)Nc2nccs2)cc1 | 6 | 5 | -19 | 1
O=C(O)[C@@H]1[C@H]2O[C@H]([C@@H](Br)[C@H]2Br)[C@@H]1C(=O)O | . | . | . | 0
CN(C)Cc1cc(C(C)(C)C)ccc1-c1ccc(C(C)(C)C)cc1CN(C)C | . | . | . | 70*
CCC(=O)Nc1ccc(NC(=O)CSc2nnnn2C(C)C)cc1 | 27* | 12 | 1 | -7
OCCNc1ncnc2c1ncn2[C@H]1O[C@@H](CO)[C@H](O)[C@H]1O | . | . | . | 25
CN1CC[C@@H](CN2c3ccccc3Sc3ccccc32)C1 | . | . | . | 7
Oc1cccc2ccc(SSc3ccc4cccc(O)c4n3)nc12 | . | . | . | 60*
CC(NC(=O)c1ccccc1NC(=O)c1ccco1)c1ccccc1 (stereo not given) | 24* | 5 | 7 | -49
CCOC(=O)c1cc(NC(=O)N(C(C)C)C(C)C)c(C)nc1C | . | . | . | 3
CC(C)N(Cc1nc(-c2ccc(Cl)cc2)no1)C(=O)CN(C)S(=O)(=O)c1ccc(Cl)cc1 | -4 | 21* | 9 | 12
CN(C)Cc1cc(C(C)(C)C)cc(CN(C)C)c1O | . | . | . | 7
O=C(Nc1nccs1)c1cnccn1 | 6 | -5 | 1 | -9
O=C(O)c1ccncc1.O=C(O)c1ccncc1.[Cl][Pt]([Cl])([Cl])[Cl] | . | . | . | 72*
Cc1ccccc1N1C(=O)C(Cl)=C(N2CCCCCC2)C1=O | 3 | 11 | 14 | 12
N#CC1=C(N)OC2=C(C(=O)CCC2)[C@]12C(=O)N(CC(N)=O)c1ccccc12 | . | 1 | . | 13
SMILES | FXIa inh mix | Ec RNAP inh | FXIIa mix inh | Smad3 FoxH1 inh
COc1ccc(OC)c(-c2cc(C(=O)Nc3c(C)nn(Cc4ccc(Cl)cc4)c3C)no2)c1 | 6 | 6 | 8 | 6
[N-]=[N+]=NC[C@@H]1O[C@H](n2cnc3c(N)ncnc32)[C@@H]2O[C@@H]21 | . | . | . | 3
CSC1(SC2=NCCN2)SC2(NCCN2)S1 | . | . | . | 81*
Nc1c(N2CCCC2)cc(Cl)c2nonc12 | 0 | -5 | 6 | 58*
CCCCn1c(NC(=O)c2ccccc2Cl)c(C#N)c2nc3ccccc3nc21 | -7 | 4 | -12 | 80*
CCOC(=O)c1sc2nc(SCC#N)n(CC3CCCO3)c(=O)c2c1C (stereo not given) | 22* | 1 | 7 | 3
O=C1c2ccccc2C(=O)c2c(Nc3cc4c5c(ccc6c7ccc8c9c(cc(Nc%10cccc%11c%10C(=O)c%10ccccc%10C%11=O)c(c3c56)c97)-c3ccccc3C8=O)C(=O)c3ccccc3-4)cccc21 | . | . | . | 73*
O=C1c2ccccc2C(=O)c2c1ccc(N1C(=O)c3ccccc3C1=O)c2-c1c(N2C(=O)c3ccccc3C2=O)ccc2c1C(=O)c1ccccc1C2=O | . | . | . | 37
NC(=O)C[C@@H](N)c1nn[nH]n1 | . | . | . | 4
CC(=O)C1=C(C)Nc2cc(C(F)(F)F)ccc2S1 | 14 | 62* | 3 | 1
Oc1c(Br)cc(Br)cc1CN(Cc1cc(Br)cc(Br)c1O)C1CCCCC1 | . | . | . | 16
COC(=O)c1ccc2c(c1)NC(=O)C1CCCN21 (stereo not given) | 6 | 3 | 1 | 56*[fluorescence artefact?]
C[C@H](Br)C(=O)Nc1ccc(C(=O)O)c(O)c1 | . | . | . | 3
O=C(NCCc1ccccc1)c1noc2c1CCc1ccccc1-2 | 36* | 11 | 8 | 0
CC1CCN(CCCNC(=O)C2CCN(S(=O)(=O)N3CCCCC3)CC2)CC1 | -3 | 7 | -2 | -2
Nc1nc2c(ncn2[C@@H]2CC[C@@H](CO)O2)c(=O)n1C(=O)c1ccccc1 | . | . | . | 1
CCCN1CCCc2cc(CN)ccc21 | 2 | . | 5 | 53*
CCN(CC)c1c(-c2ccccc2)c2cc(C)ccc2[nH]c1=O | 9 | 1 | -1 | 50*[fluorescence artefact?]
O=C(O)[C@@H]1[C@H](C(=O)NCc2cccnc2)[C@@H]2C=C[C@H]1O2 | . | . | . | 7
CCCn1c(=O)c(C(=O)Nc2ccncc2)c(O)c2ccccc21 | 7 | 1 | 8 | .
CCn1cnc2sc(C(=O)N(Cc3ccc(N(C)C)cc3)Cc3ccco3)c(C)c2c1=O | 23* | -6 | -20 | -2
C[C@@]12CC[C@@H]3[C@H](CC=C4C[C@@H](O)CC[C@@]43C)[C@H]1CC[C@H]2N(CCO)CCO | . | . | . | 1
Cc1cc([N+](=O)[O-])c(C)c(Br)c1C | . | . | . | -5
COc1ccc(-c2nc(N)c3ncn([C@H]4O[C@H](CO)[C@@H](O)[C@@H]4O)c3n2)cc1 | . | . | . | 6
CCc1cc2c(SCC(=O)c3cccs3)ncnc2s1 | 4 | 24* | -16 | 9
SMILES | FXIa inh mix | Ec RNAP inh | FXIIa mix inh | Smad3 FoxH1 inh
CC(=O)c1cc2c(O)c(O)ccc2o1 | 2 | 21* | 0 | 9
C/C(=N\O)[C@@H]1C[C@H](CC(=O)O)C1(C)C | . | . | . | -1
Cc1cccc(CSc2nc3c(cc2C#N)CCC3)c1 | . | . | . | 58*[fluorescence artefact?]
Nc1nc(N)c2[nH]c(CNC3CCC(C(=O)O)CC3)nc2n1 (stereo not given) | . | . | . | 4
C[C@H]1[C@H](C)OC(=O)C[C@H](O)C[C@H](O)C[C@H](O)CC[C@H](O)[C@H](O)CC(=O)C[C@H](O)[C@H](C(=O)O)[C@H](O)C[C@H](O[C@H]2O[C@@H](C)[C@H](O)[C@@H](N)[C@@H]2O)C=CC=CC=CC=CCCC=CC=C[C@@](C)(O)[C@H]1O | . | . | . | 4
COc1ccccc1N1C(=O)C2CC(C)=C(C)CC2C1=O (stereo not given) | 2 | 7 | 10 | 7
CC1(C)[C@@H](CC(=O)O)CCC[C@H]1CC(=O)O | . | . | . | 5
COc1ccc(S(=O)(=O)N2CCC(NC(=O)Nc3ccc(C)cc3)CC2)cc1 | 4 | 5 | 22* | -1
Oc1ccc(C2Nc3cccc4cccc(c34)N2)c(O)c1 | . | . | . | 10
COC(=O)c1cc(Br)c(=O)n(-c2ccccn2)c1 | -4 | . | -2 | 8
NC(=O)NC(=O)[C@H]1CCCC[C@@H]1C(=O)O | . | . | . | -5
C[C@H]1[C@H](C)CC[C@@]2(C(=O)O)CC[C@@]3(C)C(=CC[C@H]4[C@]5(C)C[C@H](O)[C@@H](O)[C@@](C)(CO)[C@H]5[C@H](O)C[C@@]43C)[C@H]12 | . | . | . | 86*
c1coc(C2Nc3cccc4cccc(c34)N2)c1 | 15 | 21* | 5 | 14
Cc1ccc(S(=O)(=O)NC(=O)NCc2ccc(Cl)cc2)cc1 | . | . | . | 4
